The values that follow come from PubChem BioAssay AID687038 (Broad Institute, 2013).

Each structure is given as a SMILES string. Calls of active or inactive are those of the source.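 Rule for the calls: active = curve showing a falling signal whose half-maximal concentration is at most twice the top valid dose; inconclusive = flat curve with a moderate drop, or an unreliable fit; inactive = the rest.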

The experiment is described as follows: endogenous miR-21 quantity in Huh7 cells – cell-based, RT-qPCR, dry powder, selectivity assay for miR-122 inhibitor project, dose response (AID 687038). To be noted: Huh7 miR-21 levels, qRT-PCR, 48 h; series mostly up to 35 µM; relative miR-21 level (fold): at the top concentration.
With `OCc1ccc(-c2nn(Cc3ccccc3)c3ccccc23)o1`, the “relative miR-21 level (fold)” value was 1.18 fold (inactive). In the case of `C[C@H]1CN([C@@H](C)CO)C(=O)c2cc(-c3ccc(C#N)cc3)cnc2O[C@H]1CN(C)C(=O)c1ccccc1` it was 1.1 fold (inactive). In the case of `Nc1ccc(Oc2ccc(Cl)cc2)cc1` it was 0.488 fold (inactive).

Turning to `COc1ccc(S(=O)(=O)N(C)C[C@@H]2Oc3ncc(/C=C/c4ccccc4)cc3C(=O)N([C@@H](C)CO)C[C@@H]2C)cc1`, the “relative miR-21 level (fold)” value was 1.54 fold (inactive).

In the case of `CO[C@@H]1CN(C)C(=O)c2cc(NC(=O)c3ccc4c(c3)OCO4)ccc2OC[C@H](C)NC[C@@H]1C`, the “relative miR-21 level (fold)” value is 1.07 fold (inactive). In the case of `C[C@H]1CN([C@@H](C)CO)C(=O)c2cc(-c3ccc(C#N)cc3)cnc2O[C@H]1CN(C)Cc1cncnc1` it was 0.821 fold (inactive); in that of `O=C(CN=C1NS(=O)(=O)c2ccccc21)Nc1ccccc1N1CCCCCC1`, 2.33 fold (inactive). In the case of `O=C(Nc1ccc(-c2nc3ccccc3o2)cc1)c1cc(-n2cnnc2)ccc1Cl` it was 0.344 fold (inactive); in that of `CN1C(=O)c2cc(NC(=O)c3cccc(F)c3)ccc2OC[C@@H]2O[C@@H](CC(=O)O)CC[C@@H]21`, 0.771 fold (inactive).

For `Nc1ccc(Oc2ccc(Br)cc2)cc1`, the “relative miR-21 level (fold)” value was 0.414 fold (inactive). In the case of `C[C@H]1CN([C@@H](C)CO)S(=O)(=O)c2ccc(C#Cc3ccncc3)cc2O[C@@H]1CN(C)C(=O)C1CCOCC1`, the “relative miR-21 level (fold)” value is 0.89 fold (inactive).

For the compound `COCC(=O)N(C)C[C@H]1Oc2cc(-c3ccccc3F)ccc2S(=O)(=O)N([C@H](C)CO)C[C@H]1C`, the “relative miR-21 level (fold)” value was 1.56 fold (inactive).

On to `C[C@@H]1CN([C@H](C)CO)S(=O)(=O)c2ccc(/C=C/c3ccccc3)cc2O[C@@H]1CN(C)C(=O)c1cccnc1`, for which the “relative miR-21 level (fold)” value is 0.881 fold (inactive). To `C[C@@H]1CN([C@@H](C)CO)S(=O)(=O)c2ccc(C#Cc3ccncc3)cc2O[C@H]1CN(C)C(=O)C1CCOCC1` belongs 0.725 fold (inactive).
